Screening data: PubChem BioAssay, Broad Institute
dFosB act = enhances mouse delta FosB homodimer DNA binding; P13346; purified delta FosB, TAMRA-CDK5 oligo fluorescence polarization; percent of positive-control signal above neutral wells; activation, % at 25 µM; 0.99% of 340,000 active; AID 493131;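 active means mean activation above about 17%, with every replicate also reaching it, limit read from the data, passing the limit was not always enough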
DENV2 CPE rescue = inhibitors of DENV2 cytopathic effect. DENV2-infected cells, cytopathic effect rescue, plate reader. CPE inhibition, % at 9.99 µM. 1.7% of 350,000 active. AID 651640; in the data active means CPE inhibition above about 20%, passing the limit was not always enough; tested in BHK-21 cells;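 further: 0% = median of neutral control wells and 100% = median of positive control wells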
AF4-AF9 inh = MLL-AF4/AF9 protein interaction inhibition | P42568 | AlphaScreen, biotin-AF4 peptide binding to FLAG-AF9 | inhibition, % at 10 µM | 0.47% of 350,000 active | AID 651704;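 active means every replicate reaching a set inhibition limit, whatever the replicate mean, cut at about 25% in these data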;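 further: 0% = plate neutral control median and 100% = total signal loss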
RAD54 inh = blocks human RAD54 Holliday junction branch migration; Q92698; FAM/BHQ fluorescence; inhibition, % at 10.4 µM; 0.14% of 360,000 active; AID 602329;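 active means mean normalized replicate activity at least 40 and at least half of replicates scoring 40 or more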;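 further: 0% = median of neutral control wells and 100% = median of positive control wells; inhibitors cause a drop in the FAM fluorescence signal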
RAD52 anneal inh = inhibitors of human RAD52 DNA annealing | recombinant RAD52 DNA annealing, FRET fluorescence | 0.46% of 360,000 active | inhibition, % at 18.7 µM;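 active means every replicate showing at least 50% inhibition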
Target sequence (P43351 whole entry, looked up): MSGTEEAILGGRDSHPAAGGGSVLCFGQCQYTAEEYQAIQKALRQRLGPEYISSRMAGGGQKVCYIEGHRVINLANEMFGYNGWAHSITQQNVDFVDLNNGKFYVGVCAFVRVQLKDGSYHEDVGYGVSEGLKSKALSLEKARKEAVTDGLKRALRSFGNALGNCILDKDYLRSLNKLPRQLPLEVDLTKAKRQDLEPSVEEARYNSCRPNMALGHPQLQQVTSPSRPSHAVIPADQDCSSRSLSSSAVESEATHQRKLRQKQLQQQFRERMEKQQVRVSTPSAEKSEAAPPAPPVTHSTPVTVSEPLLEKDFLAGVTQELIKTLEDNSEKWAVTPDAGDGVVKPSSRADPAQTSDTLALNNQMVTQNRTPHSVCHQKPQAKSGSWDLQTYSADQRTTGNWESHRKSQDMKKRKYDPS
GSIS activator = primary screen for activators of insulin secretion dependent on glucose, INS-1E cells, GLuc reporter luminescence; activation, % at 16.6 µM; 0.61% of 370,000 active; INS-1E GLuc reporter insulin secretion, 2-3 h;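 active means lowest replicate activation of at least 40%, so every replicate reaches that level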;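 further: 0% = median of neutral control wells and 100% = median of IBMX positive control wells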
Numbers without * were called inactive; ? = inconclusive; nt = no result shown; ! = not active in a repeat. A selection: hits, their analogues and other compounds. The true share with any hit is near 3.1%.

SMILES	dFosB act	DENV2 CPE rescue	AF4-AF9 inh	RAD54 inh	RAD52 anneal inh	GSIS activator
C[C@@H]1CN([C@@H](C)CO)C(=O)c2cc(N(C)C)ccc2O[C@@H](C)CCCCO[C@@H]1CN(C)Cc1ccc(C(F)(F)F)cc1	nt	-9	39*	-3	-17	1
Cc1ccc(C(=O)Nc2cccc(C(=O)N/N=C/c3ccc(F)cc3)c2)cc1	-1	13	-2	-9	-11	101*
CC(=O)c1ccc(Nc2cc(C)nc3c(C)cccc23)cc1	-14	0	0	2	-20	-4
Cc1ccc(-n2cc(CN3CCN(Cc4nccn4C)CC3)c(-c3cccc(C)c3)n2)cc1	-16	-6	29*	-2	12	-17
C[C@H](CO)N1C[C@H](C)[C@@H](CN(C)Cc2ccc(C(F)(F)F)cc2)OCCCC[C@H](C)Oc2ccc(N(C)C)cc2C1=O	nt	2	22	1	-23	-2
COc1ccccc1C(C)Nc1ccc(S(=O)(=O)N2CCN(C)CC2)cc1[N+](=O)[O-] (stereo not drawn)	-12	-1	28*	8	-9	-32
CCCCCCc1cc2cc(C(=O)Nc3cccc(OC)c3)c(=O)oc2cc1O	-3	nt	nt	-9	nt	68*
C[C@@H]1CN([C@H](C)CO)C(=O)c2cccc(NS(=O)(=O)c3ccc(F)cc3)c2O[C@H]1CN(C)S(=O)(=O)c1ccc(F)cc1	nt	-2	0	-5	-9	12
CC1(C)C[C@H](O)[C@]2(CO)CC[C@]3(C)C(=CCC4[C@@]5(C)CC[C@H](O)C(C)(C)C5CC[C@]43C)[C@@H]2C1 (stereo partly drawn)	-5	9	-4	6	0	nt
CNC[C@@H]1OCCCC[C@@H](C)Oc2ccc(NS(=O)(=O)c3c(C)noc3C)cc2C(=O)N([C@@H](C)CO)C[C@H]1C	nt	29*	nt	-5	nt	nt
COc1ccc(S(=O)(=O)N(C)C[C@H]2OCCCC[C@@H](C)Oc3ccc(NC(=O)Nc4ccc5c(c4)OCO5)cc3C(=O)N([C@@H](C)CO)C[C@H]2C)cc1	nt	6	3	-22	-16	24
O=C(CCN1CCCCC1)NCC[C@@H]1CC[C@H](NC(=O)Nc2ccc(Cl)cc2)[C@H](CO)O1	nt	-8	-1	-3	17	1
CCCNC(=O)N1C[C@@H]2N[C@H](C1)C2c1ccc(-c2ccc(F)cc2)cc1 (stereo partly drawn)	nt	?	-1	nt	19	-4
C[C@H](CO)N1C[C@H](C)[C@@H](CN(C)S(=O)(=O)c2ccc(F)cc2)Oc2c(NS(=O)(=O)c3ccc(Cl)cc3)cccc2C1=O	nt	-7	nt	3	nt	5
COc1ccc(NC(=O)N(C)C[C@H]2Oc3ccc(NS(=O)(=O)c4ccccc4)cc3C(=O)N([C@H](C)CO)C[C@@H]2C)cc1	-1	29*	-2	8	4	-14
CNC(=O)CSc1nnc(NC(=O)C2CC(=O)N(c3ccccc3OC)C2)s1 (stereo not drawn)	-7	33*	-2	-15	-16	13
CO[C@@H]1CN(C)C(=O)c2ccc(NC(=O)Cc3ccccc3)cc2OC[C@@H](C)N(C(C)=O)C[C@@H]1C	nt	-2	-1	-14	0	9
COCC(=O)N1CCCCN2[C@H](C1)[C@@H](c1ccc(C#Cc3cccnc3)cc1)[C@@H]2CO	nt	23*	-5	7	-8	11
O=S(=O)(N[C@@H]1CC[C@@H](CCn2cc(-c3cccc(F)c3)nn2)O[C@H]1CO)c1ccc(F)cc1	nt	4	-1	-8	0	-18
CC=Cc1ccc2n(c1=O)C[C@@H]1[C@@H](CO)[C@H](C(=O)NCc3ccccn3)[C@H]2N1CC1CC1 (mixture of isomers)	nt	-5	1	-12	-13	11
C[C@@H]1CCCCO[C@@H](CN(C)Cc2ccc3c(c2)OCO3)[C@@H](C)CN([C@@H](C)CO)C(=O)c2cc(NS(=O)(=O)c3ccc(Cl)cc3)ccc2O1	nt	7	7	0	58*!	-9
Cc1cccc(-c2ccc([C@H]3[C@@H](CO)N4C(=O)CN(C(=O)c5cnccn5)C[C@H]34)cc2)c1	nt	nt	nt	nt	nt	-3
Cn1nnnc1Sc1ncnc2scc(-c3ccc(F)cc3)c12	-9	nt	nt	-5	nt	61*
C[C@@H]1CCCCO[C@H](CN(C)Cc2ccc3c(c2)OCO3)[C@@H](C)CN([C@H](C)CO)C(=O)c2cc(NC(=O)CCC(F)(F)F)ccc2O1	nt	1	-2	3	-9	13
C[C@@H]1CN([C@@H](C)CO)C(=O)Cc2cc(NC(=O)CCN3CCOCC3)ccc2O[C@H]1CN(C)C	nt	-6	-2	-17	-4	21
